In PubChem BioAssay (NCATS):
Inconclusive results are not listed. A number with no mark means an inactive call. Calls of active or inactive are those of the source. Calls come from the whole dose curve.

These molecules were tested against Atrial natriuretic peptide receptor 1 (Homo sapiens) (UniProt P16066) (assay: Natriuretic polypeptide receptor (hNpr1) antagonism - Pilot CMLD screen (AID 1347052)). Details: HEK293 hNpr1 GloSensor cGMP luminescence, ANP-stimulated; series mostly up to 9.22 µM; activity change, negative = inhibition: at the top concentration.
Procedure: In order to identify small molecular compounds that inhibit the hNpr1 receptor we developed a high-throughput assay to measure inhibition of the guanylate cyclase activity of the receptor. cGMP production was measured using a circular permutated Firefly luciferase (FLuc) enzyme functionally linked to the cGMP binding domain of human phosphodiesterase 5 (GloSensor technology pGS-40F, (Fan, F. et al. 2008). The cGMP-sensor was expressed in human embryonic kidney 293 (HEK-293) cells and FLuc activity was measured after stimulation with hNrp agonist peptide. hNrp agonists activates the receptor's associated guanylyl cyclase (GC) domain producing cGMP which then binds to the GloSensor resulting in FLuc activation, the enzymatic activity of which can be measured as bioluminescence with addition of luciferin substrate.
This assay was initially piloted by testing with a small library of specialty compounds.
PROTOCOL TABLES (as described by Inglese J, Shamu CE and Guy RK. 2007)
SEQUENCE No. (e.g., 1, 2, 3, etc.); […] (e.g., Cells, Incubation, Reagent, etc.); VALUE and DESCRIPTION.
1. Cells. Seed 1500 HEK293 cGMP-sensor cells expressing hNpr1 per well in 4uL into Greiner 1536-well white/solid bottom high base, tissue culture-treated plates.
2. Incubation. Incubate plated cells at 37C in 5% CO2, 95% RH overnight.
3. Reagent. Add 1uL per well GloSensor reagent from Promega (2% final concentration) or CO2 independent media vehicle control to respective columns of Greiner 1536-well plates.
4. Incubation. Incubate plated cells at room temperature for 2 h, protect from light.
5. Compounds. Library compounds and A-71915 control added at 23 nL per well, transferred by Pin Tool.
6. Incubation. Incubate plated cells for 30 min. at room temperature, protect from light.
7. Detector. GloSensor baseline pre-read luminescence measured using CCD-based camera (Viewlux).
8. Compound. Add 1uL of hNppA peptide to 0.1 nM final concentration to stimulate hNpr1 or CO2 independent media as vehicle control.
9. Incubation. Incubate treated cells at room temperature for 20 min., protect from light.
10. Detector. GloSensor post-hNppA luminescence measured using CCD-based camera (Viewlux).
NOTES (numbers refer to Sequence numbers above)
1. HEK293 cells expressing hNpr1 and GIP/pGS-40F grown to 85-95% confluence (48-72 h) in T175 culture flasks (CO2 independent media supplemented with 10% FBS, 1% Pen/Strep antibiotics and 1 ug/mL puromycin). Trypsinize and harvest cells from T175 culture flasks and filter through 40 um cell strainer. Cells counted with Invitrogen Countess (30,000,000 - 50,000,000 cells/flask). Cells diluted to a final concentration of 375 cells/uL in CO2 independent media and a Millipore multidrop used to dispense 1500 cells per well (4uL/well) into 13 1536-well Greiner White/Solid bottom, high base tissue-culture treated (TC) plates and one Aurora 1536-well Black/Clear bottom, low base, TC plate (for visual inspection of cell health throughout the duration of the assay).
2. Cells incubated overnight at ambient temperature, 24 h. at 37C in 95% RH incubator protected from light, covered with metal lid with gas-exchange holes.
3. Prepare GloSensor Reagent (Promega): Reconstitute GloSensor luciferase substrate by adding 8.2mL Hepes buffer to 250mg substrate, mix well, protect from light and stored at -80C. Prepare a fresh 12% GloSensor solution in CO2 independent supplemented plating media (see above). Mix well and store at ambient temperature, protected from light. 1uL 12% GloSensor Luciferase Reagent added (2% final concentration) to respective columns of 13 x 1536-well Greiner plate with BioRaptr, 1uL CO2 independent plating media added to respective columns as vehicle control with BioRaptr.
4. Cells incubated for 2 h. at ambient temperature, protected from light with metal lid with gas-exchange holes.
5. A-71915 stock solution prepared (10 mM in DMSO). […]
% is set by controls: 0 for no effect and ±100 for the full control effect; potency is the fitted concentration of half-maximal effect.

Sequence of Atrial natriuretic peptide receptor 1 (Homo sapiens) (P16066 whole entry, looked up, the tested form may be a part): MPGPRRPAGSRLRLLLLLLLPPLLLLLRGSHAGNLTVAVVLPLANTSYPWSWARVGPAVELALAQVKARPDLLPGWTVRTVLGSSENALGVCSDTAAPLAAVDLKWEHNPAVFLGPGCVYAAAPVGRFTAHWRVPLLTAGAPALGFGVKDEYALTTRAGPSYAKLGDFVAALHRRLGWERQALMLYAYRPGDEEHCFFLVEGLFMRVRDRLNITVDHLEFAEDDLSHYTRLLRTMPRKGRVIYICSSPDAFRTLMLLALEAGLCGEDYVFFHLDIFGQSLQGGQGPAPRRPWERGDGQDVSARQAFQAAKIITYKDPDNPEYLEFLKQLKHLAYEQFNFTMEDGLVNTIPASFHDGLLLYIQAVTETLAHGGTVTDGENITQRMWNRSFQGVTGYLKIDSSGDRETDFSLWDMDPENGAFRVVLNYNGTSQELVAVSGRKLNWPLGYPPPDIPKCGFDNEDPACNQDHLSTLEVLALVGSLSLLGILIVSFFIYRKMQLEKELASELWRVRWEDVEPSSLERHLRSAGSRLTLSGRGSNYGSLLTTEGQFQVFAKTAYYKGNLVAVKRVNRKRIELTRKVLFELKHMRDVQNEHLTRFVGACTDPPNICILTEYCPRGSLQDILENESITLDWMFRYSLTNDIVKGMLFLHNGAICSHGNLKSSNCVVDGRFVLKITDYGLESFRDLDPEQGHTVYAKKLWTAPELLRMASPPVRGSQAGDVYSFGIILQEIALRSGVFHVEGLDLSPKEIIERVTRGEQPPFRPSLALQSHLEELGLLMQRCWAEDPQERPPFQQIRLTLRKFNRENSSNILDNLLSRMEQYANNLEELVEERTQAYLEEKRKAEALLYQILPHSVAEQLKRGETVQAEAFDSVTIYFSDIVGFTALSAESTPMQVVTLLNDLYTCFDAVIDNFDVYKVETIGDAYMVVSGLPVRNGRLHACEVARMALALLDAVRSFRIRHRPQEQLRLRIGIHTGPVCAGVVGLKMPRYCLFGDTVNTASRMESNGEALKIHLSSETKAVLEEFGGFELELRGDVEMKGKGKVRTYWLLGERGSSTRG

Row | SMILES | activity change, negative = inhibition [%] | Potency
1 | CCOC(=O)CNC(=O)O[C@@H]1C(=O)c2cc(OC)ccc2O[C@H]1c1cccc(OC)c1 | 9.2 | –
2 | COC(=O)[C@@H]1[C@@H](c2ccccc2)NC(=O)N(Cc2ccccc2)[C@@H]1C | 2.01 | –
3 | CN1c2ccccc2[C@@]2(O)C(=O)[C@@]1(C)[C@@H]1CCC=C[C@H]12 | 1.93 | –
4 | COC(=O)CCCC1=CC2=C(c3ccccc3)C(=O)C(C)(OC(=O)C3CCCC3)C(=O)C2=CN1C1CCCCC1 (stereo not given) | 14 | –
5 | COC(=O)C1=C[C@H]([C@@H](C)[C@H](OC)c2ccccc2Br)[C@H]2c3ccccc3O[C@@H]12 | 1.13 | –
6 | C=CCCCN1C=C(C(C)=O)C(c2ccccc2)NC1=O (stereo not given) | -1.41 | –
7 | Cc1cc2c(c(=O)n1Cc1ccccc1)[C@H]1O[C@](c3ccsc3)(Cc3ccccc31)O2 | 0.432 | –
8 | CCN1C(=O)[C@@H]2[C@H]3[C@H](O)[C@H](O)CC(=NOCC[C@@H]4C=C[C@H](OC(C)=O)[C@@H](COC(C)=O)O4)[C@@H]3CC[C@H]2C1=O | 3.13 | –
9 | Cc1cc2c(c(=O)n1Cc1ccccc1)[C@H]1O[C@](CCCCN3C(=O)c4ccccc4C3=O)(Cc3cc(C#N)ccc31)O2 | 0.427 | –
10 | CCCCC#C[C@@H]1C=C[C@H](Oc2ccc(C(=O)OC)cc2)[C@@H](COC(=O)OCC)O1 | 1.53 | –
11 | CC1(OC(=O)C2CCCC2)C(=O)C=C2C=C(c3ccsc3)N(Cc3ccc4c(c3)OCO4)C=C2C1=O (stereo not given) | -7.54 | –
12 | CC(CCC(=O)OC[C@H]1O[C@H](C#Cc2ccccc2)C=C[C@H]1Oc1ccc(C)cc1)=NO[C@@H](C)CN1CCCCc2nc(C)c(C)cc21 | -0.906 | –
13 | CC(=O)O[C@@H]1C(CO[Si](C)(C)C(C)(C)C)=C(Br)C(=O)[C@@H]2O[C@]12C | -0.457 | –
14 | C=CCN1C=C2C(=O)C(C)(OC(=O)c3ccco3)C(=O)C(C=C)=C2C=C1C1CC1 (stereo not given) | -0.519 | –
15 | CC(=O)C1=C(C)N(Cc2ccccc2)C(=O)NC1CCc1ccccc1 (stereo not given) | -2.34 | –
16 | CCN1C(=O)N[C@@H](CCc2ccccc2)[C@H](C(C)=O)[C@H]1C | -0.348 | –
17 | CCCC[C@]12Cc3cc(C#N)ccc3[C@H](O1)c1c(cc(C)n(-c3ccccc3)c1=O)O2 | -1.28 | –
18 | CC(=CC[Si](C)(C)C)CCC=O | 0.316 | –
19 | CCOC(=O)CNC(=O)O[C@H]1C(=O)c2ccc(OC)cc2O[C@@H]1c1ccc2c(c1)OCO2 | 1.48 | –
20 | CCCCC1=CC2=C(c3ccco3)C(=O)C(C)(OC(=O)c3ccc(OC)cc3)C(=O)C2=CN1C1CCCCC1 (stereo not given) | -0.622 | –

Row | SMILES | activity change, negative = inhibition [%] | Potency
21 | COC(=O)[C@@H]1[C@@H](c2cccc(C(F)(F)F)c2)NC(=O)N(Cc2ccccc2)[C@@H]1C | -3.45 | –
22 | COCC=CC1=CC2=CC(=O)C(C)(OC(=O)c3cnc4ccccc4n3)C(=O)C2=CN1C1CC1 (stereo not given) | 1.09 | –
23 | COC(=O)CC=C1c2ccccc2[C@@H](O)[C@@H]1C | 6.99 | –
24 | CC(C)=CCCC(C)=CCN1C(=O)[C@@]2(CC(C)=CC[C@@H](C)O2)c2c(Br)cccc21 | 4.65 | –
25 | C#CCN1C(=O)[C@]2(O[C@H](COc3ccccc3)CC3=C2CCC3)c2ccccc21 | 4.82 | –
26 | CC1(OC(=O)C2CCCC2)C(=O)C=C2C=C(c3ccsc3)N(CCN3CCOCC3)C=C2C1=O (stereo not given) | -0.636 | –
27 | COC(=O)C1=C(C)N(CCC(C)O[Si](C)(C)C(C)(C)C)C(=O)N(C(C)=O)C1c1ccccc1 (stereo not given) | -4.29 | –
28 | C=C(CCN1C=C(C(=O)OCC)C(c2ccccc2)NC1=O)c1ccccc1 (stereo not given) | -2.93 | –
29 | COC(=O)C1=C[C@@H]([C@@H](C)[C@H](OC)c2ccccc2Br)[C@@H]2OCCC[C@H]12 | 2.15 | –
30 | COc1cc2c(cc1OC)[C@@H]1O[C@](c3ccsc3)(C2)Oc2cc(C)n(Cc3ccccc3)c(=O)c21 | – | 531 nM (active)
31 | CCCCCCCc1cc2ccccc2c2c(C(=O)OC)cc(C(=O)OC)n12 | -0.274 | –
32 | CC(C)=CCCC(C)=CCON=C1C[C@@H](O)[C@@H](O)[C@@H]2[C@H]3C(=O)N(Cc4ccc5c(c4)OCO5)C(=O)[C@@H]3CC[C@@H]12 | -0.75 | –
33 | C[C@H]1COc2c(N3CCN(C)CC3)c(F)cc3c(=O)c(C(=O)NCc4ccco4)cn1c23 | 2.83 | –
34 | C[C@@H]1C=CCC(=O)N[C@@H](c2ccc3ccccc3c2)[C@H](C)C=CCC(=O)N[C@@H]1c1ccc2ccccc2c1 | 5.87 | –
35 | Cc1c(O)ccc2c1OCO2 | 7.28 | –
36 | COc1cc(C(NC(=O)C(F)(F)F)c2cc3ccccc3o2)cc(OC)c1OC (stereo not given) | – | inactive
37 | COCOc1c2c(c(OCOC)c3c(OCOC)cccc13)C(=NNS(=O)(=O)c1ccc(C)cc1)C1=C2CCCC1 | 0.527 | –
38 | N#Cc1ccc2c(c1)C[C@]1(CCCCN3C(=O)c4ccccc4C3=O)Oc3c(c(=O)oc4ccccc34)[C@H]2O1 | 9.38 | –
39 | COC(=O)N1C2=C(c3ccccc3[C@@H]1CC(=O)O)[C@@H]1O[C@@H](C2)c2ccccc21 | 2.99 | –
40 | COC(=O)c1nnc(C(=O)NCc2ccccc2)c2[nH]c3ccccc3c12 | 3.34 | –
